A short description of assay [1]: qHTS assay to identify small molecule agonists of the hypoxia (HIF-1) signaling pathway - cell viability counter screen (AID 1224844; calls by dose curve; note: nearly all actives have a fitted effect of over 50% in size). The method, boiled down:
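HRE-bla ME-180 cells, 2,000/well in 0.5% dialyzed FBS medium, treated 17 h at 37C with compounds. Viability read in the same wells as the bla reporter, by CellTiter-Glo luminescence after 30 min at room temperature.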

Assay [2] can be described thus: qHTS assay to identify small molecule agonists of H2AX (AID 1224845; active = well fitted activation curve with a large enough effect in the signal ratio in the repeat runs, not every such curve was filed as active; the % refers to the signal ratio). The method, boiled down: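 Wild-type CHO-K1 cells, plated overnight, exposed 3hr at 37C to 15 concentrations (0.76% DMSO final). Lysed, then HTRF anti-pH2AX (S139) cryptate and anti-H2AX-d2 antibodies, 24 hr room temperature; 665/620 nm emission read.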
A short description of assay [3]: qHTS assay to identify small molecule agonists of the hypoxia (HIF-1) signaling pathway (AID 1224846; active = well fitted activation curve with a large enough effect in the signal ratio in the repeat runs, not every such curve was filed as active; the % refers to the signal ratio). The method, boiled down: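 HRE-bla ME-180 beta-lactamase reporter cells in medium with 0.5% dialyzed FBS, pre-incubated 5 h then exposed to compounds 17 h at 37C, 5% CO2; reporter induction read with CCF4-AM FRET substrate.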
Assay [4] in a line: qHTS assay to identify small molecule agonists of H2AX - cell viability counter screen (AID 1224847; calls by dose curve; note: top concentration of the series differs between compounds; nearly all actives have a fitted effect of over 30% in size). The method, boiled down:
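Cytotoxicity counter screen in wild-type CHO-K1 cells: a 3 hr compound treatment at 37C across 15 concentrations, followed by CellTiter-Glo luminescence to gauge viable cells.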

The nature of assay [5]: qHTS RealTime-Glo MT Cell Viability Assay in HepG2 cells - 24 hour (AID 1224867). Note: nearly all actives have a fitted effect of over 50% in size. The gist of the method: (§1)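 Real-time, nonlytic viability: 600 HepG2 cells/well mixed with NanoLuc enzyme plus prosubstrate; 5 h settle, compound (DMSO) added by pintool; luminescence monitored over 40 h at 37 C.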
Assay [6] can be described thus: qHTS RealTime-Glo MT Cell Viability Assay in HEK293 cells - 32 hour (AID 1224868). Note: top concentration of the series differs between compounds; nearly all actives have a fitted effect of over 50% in size. The method, boiled down: (§2)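 Cells + reagent dispensed (600 cells/well, HEK293) → 5 h at 37 C/5% CO2 → 23 nL compound in DMSO pinned → 40 h at 37 C → luminescence read at 0, 8, 16, 24, 32, 40 h.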
Assay [7] can be described thus: A CellTox Green Cytotoxicity Assay to monitor cytotoxicity in HEK293 cells - 0 hour (AID 1224869). Note: nearly all actives have a fitted effect of over 50% in size. The method, boiled down: (§3)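 HEK293 cells, 600/well, were preincubated 5 hours and then exposed to compounds at 37 C for up to 40 hours. A cell-impermeant cyanine dye staining dead-cell DNA was read by fluorescence at 0, 8, 16, 24, 32 and 40 h time points.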
Assay [8] is described as follows: qHTS RealTime-Glo MT Cell Viability Assay in HepG2 cells - 40 hour (AID 1224870). Note: nearly all actives have a fitted effect of over 50% in size. The method, boiled down: (§4)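 HepG2 cells (600/well) mixed with RealTime-Glo MT reagent, settled 5 h at 37 C/5% CO2 before compound addition. Nonlytic NanoLuc luminescence from viable-cell prosubstrate reduction read repeatedly during 40 h treatment at 37 C.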
Assay [9] in a line: A CellTox Green Cytotoxicity Assay to monitor cytotoxicity in HEK293 cells - 40 hour (AID 1224871). Note: nearly all actives have a fitted effect of over 45% in size. Note: potency is the fitted concentration of half-maximal effect. The method, boiled down: as §3
Assay [10] can be described thus: qHTS RealTime-Glo MT Cell Viability Assay in HEK293 cells - 16 hour (AID 1224872). The method, boiled down: as §2
Assay [11] is described as follows: qHTS RealTime-Glo MT Cell Viability Assay in HepG2 cells - 8 hour (AID 1224873). Note: nearly all actives have a fitted effect of over 55% in size. The gist of the method:
as §4

Assay [12] is described as follows: qHTS RealTime-Glo MT Cell Viability Assay in HEK293 cells - 40 hour (AID 1224874). Note: nearly all actives have a fitted effect of over 50% in size. The conditions noted are these: RealTime-Glo luminescence; max response: stronger effect = lower value. The method, boiled down: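 600 cells/well were plated with the nonlytic NanoLuc/prosubstrate reagent, pre-incubated 5 h, then given 23 nL of compound in DMSO. Incubation at 37 C for 40 h, with luminescence from viable-cell-reduced substrate read repeatedly from 0 h.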

Assay [13] in a line: A CellTox Green Cytotoxicity Assay to monitor cytotoxicity in HEK293 cells - 24 hour (AID 1224875). Note: nearly all actives have a fitted effect of over 45% in size. The gist of the method:
as §3

Assay [14] in a line: A CellTox Green Cytotoxicity Assay to monitor cytotoxicity in HepG2 cells - 16 hour (AID 1224876). Note: nearly all actives have a fitted effect of over 45% in size. The method, boiled down: (§5)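 HepG2 cells, 600/well, preincubated 5 h with CellTox Green dye, then exposed to Tox21 compounds in DMSO at 37 C for up to 40 h. Dead-cell DNA fluorescence read at the indicated time point.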
Assay [15] in a line: qHTS RealTime-Glo MT Cell Viability Assay in HepG2 cells - 32 hour (AID 1224877). Note: nearly all actives have a fitted effect of over 55% in size. The gist of the method:
as §1

Assay [16] can be described thus: A CellTox Green Cytotoxicity Assay to monitor cytotoxicity in HepG2 cells - 24 hour (AID 1224878). Note: nearly all actives have a fitted effect of over 45% in size. The method, boiled down: as §5
Assay [17] can be described thus: A CellTox Green Cytotoxicity Assay to monitor cytotoxicity in HepG2 cells - 40 hour (AID 1224879). Note: nearly all actives have a fitted effect of over 40% in size. Note: potency is the fitted concentration of half-maximal effect. The gist of the method: as §5
Assay [18] is described as follows: qHTS assay to identify small molecule antagonists of the estrogen related receptor (ERR) signaling pathway from Tox21 library (AID 1224848). Note: nearly all actives have a fitted effect of over 50% in size. The method, boiled down: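 ERR reporter cell line (from NTP) seeded 2,000 cells/well, rested 6 h at 37 C/5% CO2, then pin-dosed with compounds in DMSO. After 18 h at 37 C, ONE-Glo added; luminescence read after 30 min at room temperature.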

The nature of assay [19]: qHTS assay to identify small molecule agonists of the estrogen related receptor (ERR) signaling pathway from Tox21 library (AID 1224849; calls by dose curve; note: nearly all actives have a fitted effect of over 15% in size). Conditions: ERR reporter cell line, ONE-Glo luciferase, 18 h. The method, boiled down:
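ERR reporter cells (NTP line) pre-incubated 6 hours at 37 C, then exposed to compounds for 18 hours at 37 C. ONE-Glo luciferase luminescence was read after 30 minutes at room temperature.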

Assay [20] has as its target Thyrotropin receptor (Homo sapiens) (UniProt P16473). Kind of assay: qHTS assay to identify small molecule agonists of the thyroid stimulating hormone receptor (TSHR) signaling pathway (AID 1224843; calls by dose curve; note: nearly all actives have a fitted effect of over 45% in size). The gist of the method:
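TSHR-HEK293 cells in agonist mode, 30 min room-temperature step, then cAMP measured by competitive HTRF (cAMP-d2 with anti-cAMP cryptate) after 1 h at room temperature. Tested at 15 concentrations in triplicate.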

The structures appear in SMILES notation. Several values for one entry are separate records, joined by “and”; a condition that tells them apart may be missing. Equal entries are not always repeated. Inconclusive results are not listed. Some compounds were tested as several samples or in several runs, with calls that do not always agree. Activity calls are given as the source filed them. Unless noted, calls come from the whole dose curve; as a rule, active = well fitted curve in the direction sought with a large enough effect in the repeat runs; inconclusive = weak or mixed curves; inactive = no such curve, though single readings can be large; an effect the other way counts as inactive or inconclusive.

Data on seven compounds can be found in PubChem BioAssay (Tox21).
% is set by controls: 0 for no effect and ±100 for the full control effect.

Sequence of Thyrotropin receptor (Homo sapiens) (P16473 whole entry, looked up): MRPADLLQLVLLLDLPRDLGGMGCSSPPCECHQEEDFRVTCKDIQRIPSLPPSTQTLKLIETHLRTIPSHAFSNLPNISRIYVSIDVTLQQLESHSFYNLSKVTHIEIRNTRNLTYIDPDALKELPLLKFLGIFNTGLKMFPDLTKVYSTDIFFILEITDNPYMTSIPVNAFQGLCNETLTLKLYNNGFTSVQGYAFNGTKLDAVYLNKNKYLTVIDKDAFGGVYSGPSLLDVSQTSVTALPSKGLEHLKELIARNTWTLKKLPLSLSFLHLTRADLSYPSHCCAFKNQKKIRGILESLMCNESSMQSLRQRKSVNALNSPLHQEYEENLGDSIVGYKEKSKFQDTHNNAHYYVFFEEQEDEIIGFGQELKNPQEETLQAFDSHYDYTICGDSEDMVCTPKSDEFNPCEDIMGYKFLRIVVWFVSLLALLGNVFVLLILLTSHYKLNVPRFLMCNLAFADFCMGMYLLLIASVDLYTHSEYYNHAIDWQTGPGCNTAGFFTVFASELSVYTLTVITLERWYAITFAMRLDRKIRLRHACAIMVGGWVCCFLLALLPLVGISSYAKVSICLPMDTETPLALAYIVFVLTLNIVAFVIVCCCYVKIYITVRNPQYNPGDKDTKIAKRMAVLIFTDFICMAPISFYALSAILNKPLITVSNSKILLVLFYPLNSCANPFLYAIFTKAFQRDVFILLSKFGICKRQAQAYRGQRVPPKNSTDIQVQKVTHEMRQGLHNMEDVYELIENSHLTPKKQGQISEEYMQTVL

For `CC(=O)C1CCOC1=O` (centres undefined), the Potency entry in [1], in [2], in assay [4], in assay [6], in [7] and in assay [9] was “inactive” in each case. The Potency entry in [13], in assay [14], in [16] and in [17] was “inactive” each time. The call in assay [3], in assay [5], in [8], in assay [10], in assay [11] and in [15] was inactive. Also, in assay [12], the max response was 3.16% (inactive) and 1.64% (inactive).
With `C=CCN=C=S`, the Potency result in [1], in assay [2], in assay [4], in assay [18], in assay [6] and in [7] was “inactive” each time. The Potency entry in assay [9], in assay [13], in [14], in [16] and in assay [17] was “inactive” throughout. The outcome in [3], in [5], in assay [8], in assay [10], in assay [11] and in assay [15] was inactive. Also, the activity change, positive = activation in assay [19] (at 92.4 µM (top of the series)) was 10.8% (inactive) and 0.847% (inactive).
As for `CNCC(O)c1ccc(O)cc1` (centres undefined), the Potency entry in assay [1], in assay [2], in assay [4], in assay [18], in assay [6] and in assay [7] was “inactive” each time. Also, the Potency entry in assay [9], in [13], in assay [14] and in [17] was “inactive” in each case. Further, the compound was classed as inactive in assay [3], in assay [5], in [8], in assay [10], in assay [11] and in [15]. Moreover, the activity change, positive = activation was 12.7% (inactive) in assay [19] (at 42.5 µM (top of the series)) and 2.21% (inactive) in [19] (at 92.4 µM (top of the series)).
Regarding `O=C(O)c1cc(Oc2ccc(C(F)(F)F)cc2Cl)ccc1[N+](=O)[O-]`, the Potency entry in assay [1], in assay [2], in assay [4], in assay [18], in [6] and in [7] was “inactive” in each case. The Potency result in assay [9], in assay [13], in assay [14], in [16] and in [17] was “inactive” each time. Moreover, the result in assay [3], in assay [5], in [8], in assay [10], in [11] and in assay [15] was inactive. In addition, the activity change, positive = activation was 9.01% (inactive) in assay [19] (at 42.5 µM (top of the series)); -1% (inactive) and -14.6% (inactive) and -4.43% (inactive) in [19] (at 92.4 µM (top of the series)). Further, in assay [12], the max response was 3.72% (inactive) [middle of 4 runs].
With `C[C@]12CC[C@H](O)CC1=CC[C@@H]1[C@@H]2CC[C@]2(C)C(=O)CC[C@@H]12`, the Potency entry in [20], in assay [1], in assay [2], in assay [6], in [7] and in assay [13] was “inactive” throughout. The Potency entry in assay [14] and in [16] was “inactive” each time. Also, the result in assay [5], in assay [8], in [10], in assay [11] and in assay [15] was inactive. The Potency result in assay [9] was “inactive and 43.6 µM (active)”; in assay [17], 49 µM (active) and inactive. Further, the max response in assay [12] was -15.5% (inactive).
`O=[N+]([O-])c1cc([As](=O)(O)O)ccc1O`: the Potency result in assay [1], in assay [2], in assay [4], in assay [18], in assay [6] and in [7] was “inactive” in each case. In addition, the Potency result in [9], in assay [13], in assay [14] and in [17] was “inactive” throughout. The call in [3], in [5], in assay [8], in assay [10], in assay [11] and in [15] was inactive. In addition, the activity change, positive = activation in assay [19] (at 42.5 µM (top of the series)) was -1.93% (inactive); in assay [19] (at 92.4 µM (top of the series)), -21.2% (inactive) and 4.02% (inactive). In [12], the max response is 6.64% (inactive) and -3.36% (inactive) and 2.24% (inactive).
In the case of `Cc1cccc(N)c1C`, the Potency result in [1], in assay [2], in assay [4], in assay [6], in assay [7] and in assay [9] was “inactive” in each case. For the same compound, the Potency result in assay [13], in assay [14] and in assay [17] was “inactive” throughout. Besides, the outcome in [3], in assay [5], in assay [8], in assay [10], in assay [11] and in [15] was inactive. Besides, the max response in assay [12] was -0.402% (inactive) and 10.2% (inactive).
